These results are taken from article PMC7862700, “An all-to-all approach to the identification of sequence-specific readers for epigenetic DNA modifications on cytosine”.

Holding throughout (assay): DAPPL (digital affinity profiling via proximity ligation, sequencing); 10 mM Tris-HCl pH 7.5, 50 mM NaCl, 1 mM DTT, 4% glycerol, room temperature, 30 min; GST-TFs on glutathione beads, 16-mer random dsDNA library, 0.1% formaldehyde crosslink after washing; high values mean tight binding
Holding throughout (settings): protein: recombinant; tags: N-terminal GST; dsDNA, one strand shown

The target of one experiment is T1, FLI1 (Homo sapiens, UniProt Q01543 1-452).
T1 sequence: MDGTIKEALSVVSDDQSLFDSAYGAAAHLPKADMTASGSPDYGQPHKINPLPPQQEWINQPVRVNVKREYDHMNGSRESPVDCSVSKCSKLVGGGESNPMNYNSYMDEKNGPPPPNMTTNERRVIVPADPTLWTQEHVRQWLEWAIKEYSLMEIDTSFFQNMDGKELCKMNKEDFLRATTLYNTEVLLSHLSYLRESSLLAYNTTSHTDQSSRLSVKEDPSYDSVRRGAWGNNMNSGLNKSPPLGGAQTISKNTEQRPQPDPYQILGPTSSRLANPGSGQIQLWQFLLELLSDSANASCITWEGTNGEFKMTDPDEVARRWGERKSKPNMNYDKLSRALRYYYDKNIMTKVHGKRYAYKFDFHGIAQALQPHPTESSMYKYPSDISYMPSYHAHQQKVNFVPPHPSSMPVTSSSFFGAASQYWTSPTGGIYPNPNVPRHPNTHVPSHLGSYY
A digest of the protocol:
(§1)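 Yeast served to express human transcription factors as GST fusions, which were then captured on glutathione beads and labelled with DNA barcodes. Pooled with a tag-only sample, they were incubated with 200 nmole of a 16-mer random double-stranded DNA library for 30 min at room temperature in Tris/NaCl/DTT/glycerol buffer, washed, crosslinked with 0.1% formaldehyde, ligated by proximity, amplified by PCR and sequenced. Dividing each hexamer's read frequency for a factor by its frequency for the tag-only sample gives the binding signal.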

The target in a further experiment is T2, ELK1 (Homo sapiens, UniProt P19419 1-428).
T2 sequence: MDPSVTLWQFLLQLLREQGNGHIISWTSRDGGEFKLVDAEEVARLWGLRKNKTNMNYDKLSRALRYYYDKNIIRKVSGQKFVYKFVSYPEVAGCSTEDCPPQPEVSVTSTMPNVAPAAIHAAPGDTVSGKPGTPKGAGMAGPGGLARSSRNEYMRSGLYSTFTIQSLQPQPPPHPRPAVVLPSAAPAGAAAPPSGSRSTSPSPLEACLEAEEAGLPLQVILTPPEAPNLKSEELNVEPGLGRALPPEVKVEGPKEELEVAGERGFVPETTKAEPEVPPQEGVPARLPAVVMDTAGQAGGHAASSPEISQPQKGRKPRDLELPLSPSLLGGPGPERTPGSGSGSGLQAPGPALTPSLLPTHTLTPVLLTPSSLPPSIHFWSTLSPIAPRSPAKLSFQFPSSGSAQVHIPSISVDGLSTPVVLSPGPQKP
A digest of the protocol: as §1

For the next experiment, the target named is T3, GABPA (Homo sapiens, UniProt Q06546 1-454).
T3 sequence: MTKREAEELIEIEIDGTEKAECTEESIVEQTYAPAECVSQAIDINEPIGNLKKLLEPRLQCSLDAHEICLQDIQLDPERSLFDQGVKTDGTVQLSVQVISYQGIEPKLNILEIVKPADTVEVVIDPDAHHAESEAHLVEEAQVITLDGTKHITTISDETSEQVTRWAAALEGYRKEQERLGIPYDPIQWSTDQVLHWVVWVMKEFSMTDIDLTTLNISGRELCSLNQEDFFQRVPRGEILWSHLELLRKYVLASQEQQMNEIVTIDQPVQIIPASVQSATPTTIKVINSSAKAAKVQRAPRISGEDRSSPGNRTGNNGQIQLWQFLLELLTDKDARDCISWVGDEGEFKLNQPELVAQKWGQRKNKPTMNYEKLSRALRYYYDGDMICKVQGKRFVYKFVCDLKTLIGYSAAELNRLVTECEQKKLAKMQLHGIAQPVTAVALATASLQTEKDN
The procedure, abridged: as §1

For another experiment, the target named is T4, ERG (Homo sapiens, UniProt P11308 1-479).
T4 sequence: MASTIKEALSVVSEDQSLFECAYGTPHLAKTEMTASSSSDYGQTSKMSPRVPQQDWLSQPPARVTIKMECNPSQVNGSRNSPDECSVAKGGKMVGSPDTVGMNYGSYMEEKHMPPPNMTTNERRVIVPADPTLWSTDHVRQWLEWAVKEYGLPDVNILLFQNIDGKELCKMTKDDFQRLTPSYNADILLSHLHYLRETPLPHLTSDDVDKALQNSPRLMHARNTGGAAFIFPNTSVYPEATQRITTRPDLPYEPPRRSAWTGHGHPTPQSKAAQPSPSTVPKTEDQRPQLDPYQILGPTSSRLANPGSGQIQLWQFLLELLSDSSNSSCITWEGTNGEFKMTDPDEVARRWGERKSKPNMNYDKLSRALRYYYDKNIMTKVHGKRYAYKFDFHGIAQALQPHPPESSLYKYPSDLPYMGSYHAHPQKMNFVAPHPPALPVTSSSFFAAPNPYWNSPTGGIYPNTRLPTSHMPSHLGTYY
The procedure, abridged:
as §1

The target of a further experiment is ELF1 (Homo sapiens, UniProt P32519 1-619). A digest of the protocol:
as §1

Another experiment deals with T5, EHF (Homo sapiens, UniProt Q9NZC4 1-300).
T5 sequence: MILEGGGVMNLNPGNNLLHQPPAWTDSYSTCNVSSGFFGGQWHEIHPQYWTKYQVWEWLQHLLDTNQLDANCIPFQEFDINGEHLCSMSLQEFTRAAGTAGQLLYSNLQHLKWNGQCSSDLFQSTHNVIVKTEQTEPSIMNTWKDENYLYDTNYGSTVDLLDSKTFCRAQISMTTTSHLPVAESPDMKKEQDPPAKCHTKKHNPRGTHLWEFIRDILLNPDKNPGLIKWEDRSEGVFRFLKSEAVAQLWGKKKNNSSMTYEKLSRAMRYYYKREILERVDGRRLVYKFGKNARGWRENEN
A digest of the protocol: as §1

A further experiment deals with SPI1 (Homo sapiens, UniProt P17947 1-270). The procedure, abridged:
as §1

The target of a further experiment is SPIB (Homo sapiens, UniProt Q01892 1-262). A digest of the protocol:
as §1

The next experiment deals with T6, ELK3 (Homo sapiens, UniProt P41970 1-407).
T6 sequence: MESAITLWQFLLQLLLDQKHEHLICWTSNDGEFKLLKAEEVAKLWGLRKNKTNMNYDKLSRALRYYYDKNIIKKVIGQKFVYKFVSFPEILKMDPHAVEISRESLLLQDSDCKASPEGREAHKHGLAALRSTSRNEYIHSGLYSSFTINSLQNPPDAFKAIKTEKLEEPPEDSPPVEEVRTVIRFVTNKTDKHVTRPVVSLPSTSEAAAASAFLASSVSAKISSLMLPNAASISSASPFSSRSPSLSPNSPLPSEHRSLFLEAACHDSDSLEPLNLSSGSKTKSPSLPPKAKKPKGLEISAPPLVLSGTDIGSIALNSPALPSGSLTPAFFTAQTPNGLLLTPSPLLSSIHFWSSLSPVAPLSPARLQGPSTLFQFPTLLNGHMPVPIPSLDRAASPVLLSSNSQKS
A digest of the protocol: as §1

Chain of ELF1 (P32519 whole entry): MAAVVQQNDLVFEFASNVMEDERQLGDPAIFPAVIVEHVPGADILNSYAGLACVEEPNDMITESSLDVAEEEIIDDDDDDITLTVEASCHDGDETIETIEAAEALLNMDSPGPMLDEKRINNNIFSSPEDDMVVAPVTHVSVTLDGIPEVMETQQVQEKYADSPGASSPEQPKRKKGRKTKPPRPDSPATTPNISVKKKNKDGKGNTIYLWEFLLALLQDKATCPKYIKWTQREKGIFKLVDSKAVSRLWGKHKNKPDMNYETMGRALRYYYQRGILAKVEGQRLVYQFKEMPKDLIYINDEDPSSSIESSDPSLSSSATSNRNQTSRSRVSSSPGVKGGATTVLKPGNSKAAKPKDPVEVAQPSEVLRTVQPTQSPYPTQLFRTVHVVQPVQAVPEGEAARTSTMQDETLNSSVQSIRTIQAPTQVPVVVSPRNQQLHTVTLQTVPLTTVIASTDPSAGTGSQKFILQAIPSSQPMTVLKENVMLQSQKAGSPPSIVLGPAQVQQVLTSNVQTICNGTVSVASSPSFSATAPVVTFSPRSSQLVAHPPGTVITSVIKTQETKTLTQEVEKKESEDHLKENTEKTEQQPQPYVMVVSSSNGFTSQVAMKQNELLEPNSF
Chain of SPIB (Q01892 whole entry): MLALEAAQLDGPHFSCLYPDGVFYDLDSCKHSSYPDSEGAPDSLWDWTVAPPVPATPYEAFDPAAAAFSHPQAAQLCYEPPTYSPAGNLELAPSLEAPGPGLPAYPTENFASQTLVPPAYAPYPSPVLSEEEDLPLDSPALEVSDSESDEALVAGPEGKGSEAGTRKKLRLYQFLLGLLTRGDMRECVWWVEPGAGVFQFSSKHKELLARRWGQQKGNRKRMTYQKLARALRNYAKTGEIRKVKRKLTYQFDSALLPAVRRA

Consider TCTAAT, for which the binding signal is 1.2 fold enrichment (6-mer frequency, TF over GST control) in the experiment with FLI1; 1.17 fold enrichment (6-mer frequency, TF over GST control) with ELK1; 1.18 fold enrichment (6-mer frequency, TF over GST control) with GABPA; 1.17 fold enrichment (6-mer frequency, TF over GST control) with ERG; 1.14 fold enrichment (6-mer frequency, TF over GST control) in the experiment with ELF1; 1.26 fold enrichment (6-mer frequency, TF over GST control) with EHF. For the same sequence, the binding signal with SPI1 is 1.19 fold enrichment (6-mer frequency, TF over GST control); with SPIB it was 1.16 fold enrichment (6-mer frequency, TF over GST control); in the experiment with ELK3, 1.21 fold enrichment (6-mer frequency, TF over GST control).

Regarding CCCTTC, the binding signal with FLI1 was 1.55 fold enrichment (6-mer frequency, TF over GST control); with ELK1 it was 1.55 fold enrichment (6-mer frequency, TF over GST control); in the experiment with GABPA, 1.39 fold enrichment (6-mer frequency, TF over GST control); with ERG it was 1.48 fold enrichment (6-mer frequency, TF over GST control); in the experiment with ELF1, 1.45 fold enrichment (6-mer frequency, TF over GST control); with EHF, 1.52 fold enrichment (6-mer frequency, TF over GST control). Also, the binding signal with SPI1 was 1.52 fold enrichment (6-mer frequency, TF over GST control); with SPIB it was 1.56 fold enrichment (6-mer frequency, TF over GST control); with ELK3, 1.44 fold enrichment (6-mer frequency, TF over GST control).

Regarding ATTATG, the binding signal in the experiment with FLI1 was 1.3 fold enrichment (6-mer frequency, TF over GST control); with ELK1 it was 1.18 fold enrichment (6-mer frequency, TF over GST control); in the experiment with GABPA it was 1.16 fold enrichment (6-mer frequency, TF over GST control); with ERG, 1.2 fold enrichment (6-mer frequency, TF over GST control); with ELF1, 1.2 fold enrichment (6-mer frequency, TF over GST control); with EHF, 1.25 fold enrichment (6-mer frequency, TF over GST control). The binding signal was 1.25 fold enrichment (6-mer frequency, TF over GST control) with SPI1; 1.25 fold enrichment (6-mer frequency, TF over GST control) with SPIB; 1.17 fold enrichment (6-mer frequency, TF over GST control) with ELK3.

As for TGGTTT, the binding signal was 1.6 fold enrichment (6-mer frequency, TF over GST control) in the experiment with FLI1; 1.44 fold enrichment (6-mer frequency, TF over GST control) in the experiment with ELK1; 1.55 fold enrichment (6-mer frequency, TF over GST control) with GABPA; 1.51 fold enrichment (6-mer frequency, TF over GST control) with ERG; 1.58 fold enrichment (6-mer frequency, TF over GST control) with ELF1; 1.48 fold enrichment (6-mer frequency, TF over GST control) with EHF. In addition, the binding signal was 1.66 fold enrichment (6-mer frequency, TF over GST control) in the experiment with SPI1; 1.43 fold enrichment (6-mer frequency, TF over GST control) with SPIB; 1.6 fold enrichment (6-mer frequency, TF over GST control) with ELK3.

Turning to ACTACT, the binding signal is 1.28 fold enrichment (6-mer frequency, TF over GST control) in the experiment with FLI1; 1.25 fold enrichment (6-mer frequency, TF over GST control) with ELK1; 1.28 fold enrichment (6-mer frequency, TF over GST control) in the experiment with GABPA; 1.28 fold enrichment (6-mer frequency, TF over GST control) in the experiment with ERG; 1.32 fold enrichment (6-mer frequency, TF over GST control) with ELF1; 1.34 fold enrichment (6-mer frequency, TF over GST control) with EHF. Moreover, the binding signal with SPI1 was 1.29 fold enrichment (6-mer frequency, TF over GST control); with SPIB it was 1.34 fold enrichment (6-mer frequency, TF over GST control); in the experiment with ELK3 it was 1.31 fold enrichment (6-mer frequency, TF over GST control).

Take TCTCTA: the binding signal is 1.21 fold enrichment (6-mer frequency, TF over GST control) with FLI1; 1.31 fold enrichment (6-mer frequency, TF over GST control) in the experiment with ELK1; 1.23 fold enrichment (6-mer frequency, TF over GST control) in the experiment with GABPA; 1.36 fold enrichment (6-mer frequency, TF over GST control) with ERG; 1.36 fold enrichment (6-mer frequency, TF over GST control) in the experiment with ELF1; 1.34 fold enrichment (6-mer frequency, TF over GST control) with EHF. Also, the binding signal with SPI1 is 1.26 fold enrichment (6-mer frequency, TF over GST control); with SPIB, 1.33 fold enrichment (6-mer frequency, TF over GST control); with ELK3 it was 1.22 fold enrichment (6-mer frequency, TF over GST control).

As for TTTCAG, the binding signal was 1.36 fold enrichment (6-mer frequency, TF over GST control) in the experiment with FLI1; 1.19 fold enrichment (6-mer frequency, TF over GST control) in the experiment with ELK1; 1.34 fold enrichment (6-mer frequency, TF over GST control) with GABPA; 1.3 fold enrichment (6-mer frequency, TF over GST control) in the experiment with ERG; 1.31 fold enrichment (6-mer frequency, TF over GST control) with ELF1; 1.34 fold enrichment (6-mer frequency, TF over GST control) with EHF. Besides, the binding signal in the experiment with SPI1 was 1.35 fold enrichment (6-mer frequency, TF over GST control); in the experiment with SPIB it was 1.24 fold enrichment (6-mer frequency, TF over GST control); in the experiment with ELK3, 1.23 fold enrichment (6-mer frequency, TF over GST control).
